From article PMC11006913 come the findings set out here.

What all share (assay): PBM; 200 nM protein, PBS
Holding throughout (conditions): dsDNA, one strand shown

Assay [1] addresses HOXB9 (Homo sapiens, UniProt P17482 171-250, T197M).
For assay [2], the target named is HOXC9 (Homo sapiens, UniProt P31274 178-260, K195R).
The target of assay [3] is HOXC10 (Homo sapiens, UniProt Q9NYD6 254-340).
The target of assay [4] is HOXB9 (Homo sapiens, UniProt P17482 171-250).
Assay [5] deals with HOXC9 (Homo sapiens, UniProt P31274 178-260).
HOXC9 (Homo sapiens, UniProt P31274 178-260), sequence (P31274 178-260): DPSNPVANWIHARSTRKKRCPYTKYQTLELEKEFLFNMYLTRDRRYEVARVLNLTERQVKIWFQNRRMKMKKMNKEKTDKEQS
The target of assay [6] is HOXC9 (Homo sapiens, UniProt P31274 178-260, R193K).
HOXC9 (Homo sapiens, UniProt P31274 178-260, R193K), sequence (P31274 178-260 R193K): as the sequence (P31274 178-260) above, with R16K counted along it
In assay [7] the target is HOXC10 (Homo sapiens, UniProt Q9NYD6 254-340, K271E).
HOXC10 (Homo sapiens, UniProt Q9NYD6 254-340, K271E), sequence (Q9NYD6 254-340 K271E): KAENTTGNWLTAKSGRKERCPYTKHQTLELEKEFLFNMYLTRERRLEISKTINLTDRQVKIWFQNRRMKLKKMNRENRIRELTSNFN
Assay [8] concerns the target HOXB9 (Homo sapiens, UniProt P17482 171-250, R186Q).
The target in assay [9] is HOXC9 (Homo sapiens, UniProt P31274 178-260, R222W).
HOXC9 (Homo sapiens, UniProt P31274 178-260, R222W), sequence (P31274 178-260 R222W): as the sequence (P31274 178-260) above, with R45W counted along it
Assay [10] addresses HOXD13 (Homo sapiens, UniProt P35453 263-343, T313R).
Assay [11] has as its target HOXD13 (Homo sapiens, UniProt P35453 263-343).
Assay [12] concerns the target HOXD13 (Homo sapiens, UniProt P35453 263-343, T313A).

HOXC9 (Homo sapiens, UniProt P31274 178-260, K195R), sequence (P31274 178-260 K195R): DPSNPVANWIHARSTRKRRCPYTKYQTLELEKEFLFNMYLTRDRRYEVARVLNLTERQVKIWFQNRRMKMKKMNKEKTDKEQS
HOXB9 (Homo sapiens, UniProt P17482 171-250, R186Q), sequence (P17482 171-250 R186Q): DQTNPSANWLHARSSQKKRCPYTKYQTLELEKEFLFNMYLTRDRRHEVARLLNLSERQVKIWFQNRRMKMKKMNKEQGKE
HOXB9 (Homo sapiens, UniProt P17482 171-250), sequence (P17482 171-250): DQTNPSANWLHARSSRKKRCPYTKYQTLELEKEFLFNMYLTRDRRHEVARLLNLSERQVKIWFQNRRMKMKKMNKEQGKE
HOXD13 (Homo sapiens, UniProt P35453 263-343, T313R), sequence (P35453 263-343 T313R): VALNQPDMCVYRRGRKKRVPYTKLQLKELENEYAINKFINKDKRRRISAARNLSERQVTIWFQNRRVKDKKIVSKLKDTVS
HOXC10 (Homo sapiens, UniProt Q9NYD6 254-340), sequence (Q9NYD6 254-340): as the sequence (Q9NYD6 254-340 K271E) above, with E18K counted along it
HOXD13 (Homo sapiens, UniProt P35453 263-343), sequence (P35453 263-343): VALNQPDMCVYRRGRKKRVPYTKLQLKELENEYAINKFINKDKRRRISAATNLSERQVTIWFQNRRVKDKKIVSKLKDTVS
HOXD13 (Homo sapiens, UniProt P35453 263-343, T313A), sequence (P35453 263-343 T313A): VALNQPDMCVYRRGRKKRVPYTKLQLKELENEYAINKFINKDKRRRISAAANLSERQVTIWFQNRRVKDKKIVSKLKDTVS
HOXB9 (Homo sapiens, UniProt P17482 171-250, T197M), sequence (P17482 171-250 T197M): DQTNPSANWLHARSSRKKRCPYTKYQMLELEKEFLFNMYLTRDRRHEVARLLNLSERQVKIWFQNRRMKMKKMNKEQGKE

As to GTCGTTAA, the binding signal with HOXB9 [1] is 10 upbm affinity estimate (log intensity, higher = more binding, comparable within an allelic series); with HOXC9 [2] it was 12.6 upbm affinity estimate (log intensity, higher = more binding, comparable within an allelic series); with HOXC10 [3], 12.5 upbm affinity estimate (log intensity, higher = more binding, comparable within an allelic series); in the assay with HOXB9 [4] it was 11.8 upbm affinity estimate (log intensity, higher = more binding, comparable within an allelic series); with HOXC9 [5] it was 12.8 upbm affinity estimate (log intensity, higher = more binding, comparable within an allelic series); in the assay with HOXC9 [6], 12.6 upbm affinity estimate (log intensity, higher = more binding, comparable within an allelic series). Also, the binding signal was 12.4 upbm affinity estimate (log intensity, higher = more binding, comparable within an allelic series) with HOXC10 [7]; 11.3 upbm affinity estimate (log intensity, higher = more binding, comparable within an allelic series) in the assay with HOXB9 [8]; 10.6 upbm affinity estimate (log intensity, higher = more binding, comparable within an allelic series) with HOXC9 [9].

Take ATAAAACA: the binding signal is 9.83 upbm affinity estimate (log intensity, higher = more binding, comparable within an allelic series) with HOXB9 [1]; 12.4 upbm affinity estimate (log intensity, higher = more binding, comparable within an allelic series) with HOXC9 [2]; 12.2 upbm affinity estimate (log intensity, higher = more binding, comparable within an allelic series) with HOXC10 [3]; 11.8 upbm affinity estimate (log intensity, higher = more binding, comparable within an allelic series) in the assay with HOXB9 [4]; 12.5 upbm affinity estimate (log intensity, higher = more binding, comparable within an allelic series) with HOXC9 [5]; 10.7 upbm affinity estimate (log intensity, higher = more binding, comparable within an allelic series) with HOXD13 [10]. Moreover, the binding signal in the assay with HOXC9 [6] is 12.5 upbm affinity estimate (log intensity, higher = more binding, comparable within an allelic series); with HOXD13 [11], 11.9 upbm affinity estimate (log intensity, higher = more binding, comparable within an allelic series); with HOXC10 [7], 11.6 upbm affinity estimate (log intensity, higher = more binding, comparable within an allelic series); in the assay with HOXD13 [12], 11.6 upbm affinity estimate (log intensity, higher = more binding, comparable within an allelic series); in the assay with HOXB9 [8], 11.5 upbm affinity estimate (log intensity, higher = more binding, comparable within an allelic series); in the assay with HOXC9 [9], 11.1 upbm affinity estimate (log intensity, higher = more binding, comparable within an allelic series).

Take GTCGTAAA: the binding signal is 9.95 upbm affinity estimate (log intensity, higher = more binding, comparable within an allelic series) with HOXB9 [1]; 13.1 upbm affinity estimate (log intensity, higher = more binding, comparable within an allelic series) with HOXC9 [2]; 13.2 upbm affinity estimate (log intensity, higher = more binding, comparable within an allelic series) with HOXC10 [3]; 12.6 upbm affinity estimate (log intensity, higher = more binding, comparable within an allelic series) with HOXB9 [4]; 13.3 upbm affinity estimate (log intensity, higher = more binding, comparable within an allelic series) with HOXC9 [5]; 10.9 upbm affinity estimate (log intensity, higher = more binding, comparable within an allelic series) with HOXD13 [10]. The binding signal in the assay with HOXC9 [6] is 13 upbm affinity estimate (log intensity, higher = more binding, comparable within an allelic series); with HOXD13 [11], 12.3 upbm affinity estimate (log intensity, higher = more binding, comparable within an allelic series); in the assay with HOXC10 [7] it was 12.7 upbm affinity estimate (log intensity, higher = more binding, comparable within an allelic series); with HOXD13 [12], 11.9 upbm affinity estimate (log intensity, higher = more binding, comparable within an allelic series); with HOXB9 [8] it was 11.9 upbm affinity estimate (log intensity, higher = more binding, comparable within an allelic series); with HOXC9 [9], 11 upbm affinity estimate (log intensity, higher = more binding, comparable within an allelic series).

With CTCATAAA, the binding signal in the assay with HOXB9 [1] is 9.59 upbm affinity estimate (log intensity, higher = more binding, comparable within an allelic series); with HOXC9 [2], 12.6 upbm affinity estimate (log intensity, higher = more binding, comparable within an allelic series); in the assay with HOXC10 [3], 12.4 upbm affinity estimate (log intensity, higher = more binding, comparable within an allelic series); with HOXB9 [4], 11.9 upbm affinity estimate (log intensity, higher = more binding, comparable within an allelic series); with HOXC9 [5], 12.8 upbm affinity estimate (log intensity, higher = more binding, comparable within an allelic series); in the assay with HOXD13 [10], 11.2 upbm affinity estimate (log intensity, higher = more binding, comparable within an allelic series). The binding signal in the assay with HOXC9 [6] was 12.6 upbm affinity estimate (log intensity, higher = more binding, comparable within an allelic series); in the assay with HOXD13 [11], 12.5 upbm affinity estimate (log intensity, higher = more binding, comparable within an allelic series); with HOXC10 [7], 11.8 upbm affinity estimate (log intensity, higher = more binding, comparable within an allelic series); with HOXD13 [12] it was 12.2 upbm affinity estimate (log intensity, higher = more binding, comparable within an allelic series); in the assay with HOXB9 [8], 11.5 upbm affinity estimate (log intensity, higher = more binding, comparable within an allelic series); in the assay with HOXC9 [9] it was 11.1 upbm affinity estimate (log intensity, higher = more binding, comparable within an allelic series).

For the sequence CTATAAAA, the binding signal with HOXB9 [1] is 9.77 upbm affinity estimate (log intensity, higher = more binding, comparable within an allelic series); with HOXC9 [2], 12.8 upbm affinity estimate (log intensity, higher = more binding, comparable within an allelic series); in the assay with HOXC10 [3] it was 12.4 upbm affinity estimate (log intensity, higher = more binding, comparable within an allelic series); with HOXB9 [4], 12.2 upbm affinity estimate (log intensity, higher = more binding, comparable within an allelic series); in the assay with HOXC9 [5], 12.9 upbm affinity estimate (log intensity, higher = more binding, comparable within an allelic series); with HOXD13 [10], 11.1 upbm affinity estimate (log intensity, higher = more binding, comparable within an allelic series). Further, the binding signal with HOXC9 [6] was 12.8 upbm affinity estimate (log intensity, higher = more binding, comparable within an allelic series); in the assay with HOXD13 [11], 12.4 upbm affinity estimate (log intensity, higher = more binding, comparable within an allelic series); with HOXC10 [7], 11.7 upbm affinity estimate (log intensity, higher = more binding, comparable within an allelic series); with HOXD13 [12], 12.2 upbm affinity estimate (log intensity, higher = more binding, comparable within an allelic series); with HOXB9 [8], 11.9 upbm affinity estimate (log intensity, higher = more binding, comparable within an allelic series); in the assay with HOXC9 [9], 11.4 upbm affinity estimate (log intensity, higher = more binding, comparable within an allelic series).

On to ATTTATGA, for which the binding signal with HOXB9 [1] is 9.81 upbm affinity estimate (log intensity, higher = more binding, comparable within an allelic series); with HOXC9 [2], 12.5 upbm affinity estimate (log intensity, higher = more binding, comparable within an allelic series); with HOXC10 [3], 12.4 upbm affinity estimate (log intensity, higher = more binding, comparable within an allelic series); in the assay with HOXB9 [4] it was 11.8 upbm affinity estimate (log intensity, higher = more binding, comparable within an allelic series); with HOXC9 [5], 12.7 upbm affinity estimate (log intensity, higher = more binding, comparable within an allelic series); with HOXD13 [10], 10.9 upbm affinity estimate (log intensity, higher = more binding, comparable within an allelic series). Moreover, the binding signal with HOXC9 [6] is 12.6 upbm affinity estimate (log intensity, higher = more binding, comparable within an allelic series); with HOXD13 [11], 12 upbm affinity estimate (log intensity, higher = more binding, comparable within an allelic series); in the assay with HOXC10 [7], 11.7 upbm affinity estimate (log intensity, higher = more binding, comparable within an allelic series); with HOXD13 [12] it was 11.8 upbm affinity estimate (log intensity, higher = more binding, comparable within an allelic series); with HOXB9 [8] it was 11.5 upbm affinity estimate (log intensity, higher = more binding, comparable within an allelic series); with HOXC9 [9], 11.1 upbm affinity estimate (log intensity, higher = more binding, comparable within an allelic series).
